# Targets with the largest changes are over-represented here; the source holds about 21,000 in all.
# Compound: Cc1cc(ccc1-c1ccccc1)C(=O)N1CCCN(CC1)C(=O)CCl [compound 10]
# Assay: probe-labelled cysteine peptide fold change vs DMSO (competition) (log2 fold change); higher = less target engagement (more negative = stronger competition)
# Details: 10 µM; THP-1; incubation time: 4 h
# 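Also: competitive profiling in live THP-1 cells: cysteine peptides tagged with an iodoacetamide desthiobiotin (IA-DTB) probe, intensity after compound treatment relative to DMSO-treated cells.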
# UniProt Q8IX01, sequence (Q8IX01 whole entry, looked up): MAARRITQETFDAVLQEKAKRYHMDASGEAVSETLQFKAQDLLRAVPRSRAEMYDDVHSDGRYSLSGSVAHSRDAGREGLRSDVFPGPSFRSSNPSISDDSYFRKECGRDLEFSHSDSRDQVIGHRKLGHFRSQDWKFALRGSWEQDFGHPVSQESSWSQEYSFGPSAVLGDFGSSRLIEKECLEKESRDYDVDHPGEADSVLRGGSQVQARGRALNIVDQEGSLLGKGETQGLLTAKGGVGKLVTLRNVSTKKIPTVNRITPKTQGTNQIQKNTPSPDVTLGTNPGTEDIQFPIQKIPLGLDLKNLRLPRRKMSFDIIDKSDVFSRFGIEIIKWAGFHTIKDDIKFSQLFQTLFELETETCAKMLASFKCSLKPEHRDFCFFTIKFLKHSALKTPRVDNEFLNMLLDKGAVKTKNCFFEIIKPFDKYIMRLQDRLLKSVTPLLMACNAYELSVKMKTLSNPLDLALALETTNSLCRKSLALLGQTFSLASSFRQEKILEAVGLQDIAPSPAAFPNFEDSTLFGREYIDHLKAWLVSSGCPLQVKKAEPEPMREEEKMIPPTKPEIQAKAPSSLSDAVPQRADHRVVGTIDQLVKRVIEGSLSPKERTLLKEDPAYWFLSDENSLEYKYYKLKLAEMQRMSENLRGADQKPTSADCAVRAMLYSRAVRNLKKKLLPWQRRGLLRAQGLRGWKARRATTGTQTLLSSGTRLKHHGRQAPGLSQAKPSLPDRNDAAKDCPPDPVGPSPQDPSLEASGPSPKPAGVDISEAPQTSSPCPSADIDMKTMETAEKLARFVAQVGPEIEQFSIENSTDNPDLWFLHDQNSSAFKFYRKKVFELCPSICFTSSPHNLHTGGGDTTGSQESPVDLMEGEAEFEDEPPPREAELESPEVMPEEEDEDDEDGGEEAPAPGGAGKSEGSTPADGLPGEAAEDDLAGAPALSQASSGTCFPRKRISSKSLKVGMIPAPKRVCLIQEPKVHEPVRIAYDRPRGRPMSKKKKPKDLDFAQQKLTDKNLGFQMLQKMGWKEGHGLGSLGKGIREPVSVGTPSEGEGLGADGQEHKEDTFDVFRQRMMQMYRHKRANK
# UniProt P11388, sequence (P11388 whole entry, looked up): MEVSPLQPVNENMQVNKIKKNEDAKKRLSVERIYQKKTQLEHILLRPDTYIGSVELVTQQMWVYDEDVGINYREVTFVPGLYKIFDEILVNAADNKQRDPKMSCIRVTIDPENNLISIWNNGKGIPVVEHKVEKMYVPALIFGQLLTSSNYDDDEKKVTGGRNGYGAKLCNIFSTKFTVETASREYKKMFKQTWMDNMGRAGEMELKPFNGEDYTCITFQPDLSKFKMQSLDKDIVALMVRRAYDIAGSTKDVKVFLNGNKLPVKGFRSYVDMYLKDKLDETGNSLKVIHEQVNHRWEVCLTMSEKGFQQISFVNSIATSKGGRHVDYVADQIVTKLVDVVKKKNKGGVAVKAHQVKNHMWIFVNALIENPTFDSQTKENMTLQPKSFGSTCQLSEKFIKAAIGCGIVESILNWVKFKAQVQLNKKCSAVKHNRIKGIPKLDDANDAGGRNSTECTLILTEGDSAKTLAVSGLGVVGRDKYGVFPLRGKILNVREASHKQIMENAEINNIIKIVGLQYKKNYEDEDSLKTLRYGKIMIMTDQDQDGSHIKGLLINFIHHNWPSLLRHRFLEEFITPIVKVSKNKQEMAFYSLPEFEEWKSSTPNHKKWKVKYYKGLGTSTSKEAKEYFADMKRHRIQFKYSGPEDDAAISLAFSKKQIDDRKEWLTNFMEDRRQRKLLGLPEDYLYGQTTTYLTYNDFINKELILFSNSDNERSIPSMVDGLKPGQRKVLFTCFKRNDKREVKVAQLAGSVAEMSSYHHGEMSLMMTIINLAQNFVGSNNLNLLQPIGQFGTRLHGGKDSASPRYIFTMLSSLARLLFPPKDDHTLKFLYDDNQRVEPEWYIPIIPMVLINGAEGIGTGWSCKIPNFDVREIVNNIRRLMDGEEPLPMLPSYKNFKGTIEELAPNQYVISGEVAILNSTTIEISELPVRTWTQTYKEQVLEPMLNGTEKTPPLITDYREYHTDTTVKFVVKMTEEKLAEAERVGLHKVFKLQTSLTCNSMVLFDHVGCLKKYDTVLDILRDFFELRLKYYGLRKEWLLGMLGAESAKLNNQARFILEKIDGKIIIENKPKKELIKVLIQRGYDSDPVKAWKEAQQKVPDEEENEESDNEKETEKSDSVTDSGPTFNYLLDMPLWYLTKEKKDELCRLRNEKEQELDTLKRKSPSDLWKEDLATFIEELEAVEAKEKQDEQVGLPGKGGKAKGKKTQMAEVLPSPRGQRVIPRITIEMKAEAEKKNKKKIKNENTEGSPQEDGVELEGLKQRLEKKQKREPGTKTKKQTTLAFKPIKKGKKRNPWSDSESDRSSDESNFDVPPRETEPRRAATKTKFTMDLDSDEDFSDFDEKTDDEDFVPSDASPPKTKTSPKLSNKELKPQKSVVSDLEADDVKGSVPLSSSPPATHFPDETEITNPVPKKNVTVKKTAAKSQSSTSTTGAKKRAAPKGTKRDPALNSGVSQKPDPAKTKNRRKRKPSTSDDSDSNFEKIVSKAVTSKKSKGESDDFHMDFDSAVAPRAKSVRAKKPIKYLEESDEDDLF
# UniProt Q9NXH8, sequence (Q9NXH8 whole entry, looked up): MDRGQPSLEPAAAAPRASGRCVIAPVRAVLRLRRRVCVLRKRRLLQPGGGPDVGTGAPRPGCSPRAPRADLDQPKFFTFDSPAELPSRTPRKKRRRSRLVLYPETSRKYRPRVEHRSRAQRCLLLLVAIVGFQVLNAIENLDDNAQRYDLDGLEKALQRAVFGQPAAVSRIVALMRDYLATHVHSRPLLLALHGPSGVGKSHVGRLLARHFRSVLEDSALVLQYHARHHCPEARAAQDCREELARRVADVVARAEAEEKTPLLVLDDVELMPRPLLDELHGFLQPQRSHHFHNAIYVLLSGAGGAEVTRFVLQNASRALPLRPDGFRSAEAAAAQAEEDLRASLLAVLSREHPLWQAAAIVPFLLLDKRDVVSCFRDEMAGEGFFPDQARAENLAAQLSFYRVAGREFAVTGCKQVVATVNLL
# UniProt Q96FV9, sequence (Q96FV9 whole entry, looked up): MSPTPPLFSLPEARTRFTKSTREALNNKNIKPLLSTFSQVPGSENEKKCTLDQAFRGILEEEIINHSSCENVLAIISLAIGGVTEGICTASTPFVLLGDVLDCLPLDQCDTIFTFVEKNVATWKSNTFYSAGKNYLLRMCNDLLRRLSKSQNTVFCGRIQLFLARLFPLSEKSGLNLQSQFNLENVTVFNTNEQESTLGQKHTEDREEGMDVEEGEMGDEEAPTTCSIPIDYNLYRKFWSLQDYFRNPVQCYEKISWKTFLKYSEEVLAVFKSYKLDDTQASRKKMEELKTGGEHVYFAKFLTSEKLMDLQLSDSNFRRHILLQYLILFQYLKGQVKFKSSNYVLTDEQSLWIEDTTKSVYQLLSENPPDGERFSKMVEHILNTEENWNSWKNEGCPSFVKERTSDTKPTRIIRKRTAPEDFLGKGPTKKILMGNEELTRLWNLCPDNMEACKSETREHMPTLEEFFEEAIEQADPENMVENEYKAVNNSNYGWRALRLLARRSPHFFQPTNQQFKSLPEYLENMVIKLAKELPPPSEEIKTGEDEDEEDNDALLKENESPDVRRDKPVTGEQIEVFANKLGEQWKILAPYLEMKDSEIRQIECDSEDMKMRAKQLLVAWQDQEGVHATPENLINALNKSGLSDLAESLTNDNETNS
# UniProt Q13884, sequence (Q13884 whole entry, looked up): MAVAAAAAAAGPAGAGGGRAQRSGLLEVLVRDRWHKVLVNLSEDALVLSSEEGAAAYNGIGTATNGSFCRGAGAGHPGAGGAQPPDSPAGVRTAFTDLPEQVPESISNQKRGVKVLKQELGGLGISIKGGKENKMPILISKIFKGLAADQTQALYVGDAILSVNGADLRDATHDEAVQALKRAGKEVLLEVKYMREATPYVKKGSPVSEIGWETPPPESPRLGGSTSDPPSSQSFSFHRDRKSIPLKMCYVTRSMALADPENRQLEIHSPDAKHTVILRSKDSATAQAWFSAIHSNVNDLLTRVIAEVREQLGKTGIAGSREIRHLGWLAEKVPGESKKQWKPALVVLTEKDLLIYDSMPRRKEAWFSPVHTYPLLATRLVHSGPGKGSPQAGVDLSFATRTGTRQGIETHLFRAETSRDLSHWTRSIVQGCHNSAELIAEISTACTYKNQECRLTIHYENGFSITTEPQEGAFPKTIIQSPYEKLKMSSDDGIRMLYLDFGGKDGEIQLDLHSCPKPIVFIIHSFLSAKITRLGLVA
# UniProt Q8TE77, sequence (Q8TE77 whole entry, looked up): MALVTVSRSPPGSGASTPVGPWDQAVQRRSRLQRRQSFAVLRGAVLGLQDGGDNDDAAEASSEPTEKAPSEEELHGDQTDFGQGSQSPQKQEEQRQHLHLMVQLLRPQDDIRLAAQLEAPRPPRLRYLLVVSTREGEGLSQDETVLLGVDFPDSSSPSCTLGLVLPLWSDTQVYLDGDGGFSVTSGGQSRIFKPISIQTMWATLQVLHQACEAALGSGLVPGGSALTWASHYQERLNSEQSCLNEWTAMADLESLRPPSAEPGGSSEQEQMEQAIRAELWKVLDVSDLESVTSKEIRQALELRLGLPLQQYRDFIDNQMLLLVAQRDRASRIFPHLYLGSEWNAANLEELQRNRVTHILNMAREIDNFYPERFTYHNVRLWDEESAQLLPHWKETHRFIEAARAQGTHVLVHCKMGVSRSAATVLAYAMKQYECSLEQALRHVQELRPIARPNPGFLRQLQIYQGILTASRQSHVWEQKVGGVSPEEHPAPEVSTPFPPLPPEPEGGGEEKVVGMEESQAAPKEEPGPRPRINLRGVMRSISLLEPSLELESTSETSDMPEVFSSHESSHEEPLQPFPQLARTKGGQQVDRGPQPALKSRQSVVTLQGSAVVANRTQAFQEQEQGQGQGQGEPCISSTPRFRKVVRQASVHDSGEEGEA
row,Target,probe-labelled cysteine peptide fold change
1,TBCE_Q15813_141_NCAVSCAGEK (UniProt Q15813),-0.11
2,TOR4A_Q9NXH8_230_HHCPEAR (UniProt Q9NXH8),-0.165
3,TOR2A_Q5JU69_54_CTLGAFCECDFRPDLPGLECDLAQHLAGQHLAK (UniProt Q5JU69),-0.184
4,SRPK2_P78362_320_IIEENITSAAPSNDQDGEYCPEVK (UniProt P78362),-0.0943
5,TOP2A_P11388_170_LCNIFSTK (UniProt P11388),-0.173
6,SPC24_Q8NBT2_155_IEWDYECEPGMVK (UniProt Q8NBT2),-0.17
7,TNS3_Q68CZ2_88_MCTICK (UniProt Q68CZ2),-0.357
8,TMEM173_Q86WV6_12_PHSSLHPSIPCPR (UniProt Q86WV6),0.0393
9,TES_Q9UGI8_164_CHELSPR (UniProt Q9UGI8),-0.162
10,TIMELESS_Q9UNS1_96_LMVNLTQPALLCFGNLPK (UniProt Q9UNS1),0.247
11,TLE1_Q04724_621_QFQGHTDGASCIDISNDGTK<|>TLE4_Q04727_624_QFQGHTDGASCIDISNDGTK (UniProt Q04727+Q04724),-0.231
12,SURF2_Q15527_29+38_CILTGHELPCR (UniProt Q15527),0.0902
13,TANC1_Q9C0D5_800_MDALSCFLIK (UniProt Q9C0D5),-0.167
14,TBCB_Q99426_51_LELLVGSPASCMELELYGVDDK (UniProt Q99426),0.0991
15,SP9_P0CG40_308_ATCDCPNCQEAER<|>SP8_Q8IXZ3_332_ATCDCPNCQEAER (UniProt Q8IXZ3+P0CG40),0.0559
16,TAPBPL_Q9BX59_39_AVDVVLDCFLAK (UniProt Q9BX59),0.062
17,TBC1D13_Q9NVG8_145_ATDYPCLLILDPQNEFETLR (UniProt Q9NVG8),-0.0238
18,THOC1_Q96FV9_396_NEGCPSFVK (UniProt Q96FV9),-0.137
19,THADA_Q6YHU6_1605_ENHPECFCK (UniProt Q6YHU6),-0.00737
20,SNX1_Q13596_318_LQEVECEEQR (UniProt Q13596),-0.177

row,Target,probe-labelled cysteine peptide fold change
1,SNTB1_Q13884_515_DGEIQLDLHSCPK (UniProt Q13884),-0.136
2,TBL2_Q9Y4P3_240_GQVLSTINTNQMNNTHAAVSPCGR (UniProt Q9Y4P3),-0.0462
3,SOS1_Q07889_838_CIVETENLEER (UniProt Q07889),0.113
4,SON_P18583-2_2133_DLMANATCFR (UniProt P18583),5.1e-05
5,TMEM209_Q96SK2_495_TFTSQHFVQTPNKPDVTNENVFCIYQSAINPPHYELIYQR (UniProt Q96SK2),0.145
6,THEMIS2_Q5TEJ8_355_DCEGEREENPEFTSLAVGDR (UniProt Q5TEJ8),-0.0936
7,STXBP3_O00186_114_AAYIYFTDFCPDNLFNK (UniProt O00186),0.0291
8,TARS_P26639_467_RFQQDDAHIFCAMEQIEDEIK (UniProt P26639),0.126
9,SSH3_Q8TE77_434_QYECSLEQALR (UniProt Q8TE77),-0.058
10,ST13_P50502_209_LLGHWEEAAHDLALACKLDYDEDASAMLK (UniProt P50502),-0.319
11,TARS2_Q9BW92_322_IGKEQELFFFHELSPGSCFFLPR (UniProt Q9BW92),-0.0453
12,TLN1_Q9Y490_1363_ECDNALRELETVR (UniProt Q9Y490),-0.431
13,SYK_P43405_89+101_THASPADLCHYHSQESDGLVCLLK (UniProt P43405),-0.0638
14,STK11IP_Q8N1F8_707+710_TESPAVCPNCGSDHVVLLAVSR (UniProt Q8N1F8),0.0186
15,TCF20_Q9UGU0_1918_YHYPCAIDADCLLHEENFSVR (UniProt Q9UGU0),0.317
16,SUGP2_Q8IX01_417_NCFFEIIKPFDK (UniProt Q8IX01),-0.328
17,TBC1D4_O60343_74_SQKPEAGGCGAPAAR (UniProt O60343),-0.579
18,STXBP5_Q5T5C0_933_VISLPTQNCAYK (UniProt Q5T5C0),0.186
19,TPI1_P60174_164_VAHALAEGLGVIACIGEK (UniProt P60174),0.0839
20,SPECC1_Q5M775_578_ATEASAVEQTAESCEVQEMLK (UniProt Q5M775),-0.116

# Same assay, conditions: 50 µM; THP-1; incubation time: 4 h
row,Target,probe-labelled cysteine peptide fold change
1,TBCE_Q15813_141_NCAVSCAGEK (UniProt Q15813),-1.39
2,TOR4A_Q9NXH8_230_HHCPEAR (UniProt Q9NXH8),0.0719
3,TOR2A_Q5JU69_54_CTLGAFCECDFRPDLPGLECDLAQHLAGQHLAK (UniProt Q5JU69),0.309
4,SRPK2_P78362_320_IIEENITSAAPSNDQDGEYCPEVK (UniProt P78362),0.0113
5,TOP2A_P11388_170_LCNIFSTK (UniProt P11388),-0.0147
6,SPC24_Q8NBT2_155_IEWDYECEPGMVK (UniProt Q8NBT2),0.000933
7,TNS3_Q68CZ2_88_MCTICK (UniProt Q68CZ2),-0.873
8,TMEM173_Q86WV6_12_PHSSLHPSIPCPR (UniProt Q86WV6),-0.625
9,TES_Q9UGI8_164_CHELSPR (UniProt Q9UGI8),-0.0644
10,TIMELESS_Q9UNS1_96_LMVNLTQPALLCFGNLPK (UniProt Q9UNS1),-1.08
11,TLE1_Q04724_621_QFQGHTDGASCIDISNDGTK<|>TLE4_Q04727_624_QFQGHTDGASCIDISNDGTK (UniProt Q04727+Q04724),-0.0783
12,SURF2_Q15527_29+38_CILTGHELPCR (UniProt Q15527),-0.0729
13,TANC1_Q9C0D5_800_MDALSCFLIK (UniProt Q9C0D5),-1.29
14,TBCB_Q99426_51_LELLVGSPASCMELELYGVDDK (UniProt Q99426),0.421
15,SP9_P0CG40_308_ATCDCPNCQEAER<|>SP8_Q8IXZ3_332_ATCDCPNCQEAER (UniProt Q8IXZ3+P0CG40),0.393
16,TAPBPL_Q9BX59_39_AVDVVLDCFLAK (UniProt Q9BX59),-0.104
17,TBC1D13_Q9NVG8_145_ATDYPCLLILDPQNEFETLR (UniProt Q9NVG8),0.373
18,THOC1_Q96FV9_396_NEGCPSFVK (UniProt Q96FV9),-0.0773
19,THADA_Q6YHU6_1605_ENHPECFCK (UniProt Q6YHU6),0.033
20,SNX1_Q13596_318_LQEVECEEQR (UniProt Q13596),-0.146

row,Target,probe-labelled cysteine peptide fold change
1,SNTB1_Q13884_515_DGEIQLDLHSCPK (UniProt Q13884),1
2,TBL2_Q9Y4P3_240_GQVLSTINTNQMNNTHAAVSPCGR (UniProt Q9Y4P3),0.0804
3,SOS1_Q07889_838_CIVETENLEER (UniProt Q07889),0.392
4,SON_P18583-2_2133_DLMANATCFR (UniProt P18583),-0.396
5,TMEM209_Q96SK2_495_TFTSQHFVQTPNKPDVTNENVFCIYQSAINPPHYELIYQR (UniProt Q96SK2),0.0358
6,THEMIS2_Q5TEJ8_355_DCEGEREENPEFTSLAVGDR (UniProt Q5TEJ8),0.194
7,STXBP3_O00186_114_AAYIYFTDFCPDNLFNK (UniProt O00186),0.184
8,TARS_P26639_467_RFQQDDAHIFCAMEQIEDEIK (UniProt P26639),0.326
9,SSH3_Q8TE77_434_QYECSLEQALR (UniProt Q8TE77),-0.0996
10,ST13_P50502_209_LLGHWEEAAHDLALACKLDYDEDASAMLK (UniProt P50502),-1.1
11,TARS2_Q9BW92_322_IGKEQELFFFHELSPGSCFFLPR (UniProt Q9BW92),-0.425
12,TLN1_Q9Y490_1363_ECDNALRELETVR (UniProt Q9Y490),-1
13,SYK_P43405_89+101_THASPADLCHYHSQESDGLVCLLK (UniProt P43405),-0.0651
14,STK11IP_Q8N1F8_707+710_TESPAVCPNCGSDHVVLLAVSR (UniProt Q8N1F8),0.166
15,TCF20_Q9UGU0_1918_YHYPCAIDADCLLHEENFSVR (UniProt Q9UGU0),0.504
16,SUGP2_Q8IX01_417_NCFFEIIKPFDK (UniProt Q8IX01),-1.49
17,TBC1D4_O60343_74_SQKPEAGGCGAPAAR (UniProt O60343),-1.59
18,STXBP5_Q5T5C0_933_VISLPTQNCAYK (UniProt Q5T5C0),0.107
19,TPI1_P60174_164_VAHALAEGLGVIACIGEK (UniProt P60174),0.00853
20,SPECC1_Q5M775_578_ATEASAVEQTAESCEVQEMLK (UniProt Q5M775),-0.22

# — the supplement of paper PMC12067093, “Discovery and optimisation of a covalent ligand for TRIM25 and its application to targeted protein ubiquitination” (Chemical Science, 2025)
